We go through 30 sequences from publication PMC9838217, “Structure of SALL4 zinc finger domain reveals link between AT-rich DNA binding and Okihiro syndrome”.

What all share (assay): HT-SELEX; high values mean tight binding
What all share (settings): protein: recombinant; vector His6-GST; dsDNA, one strand shown

For one experiment, the target named is T1, SALL4 ZFC4 WT (HT-SELEX) (Mus musculus, UniProt Q8BX22 870-940).
T1 sequence: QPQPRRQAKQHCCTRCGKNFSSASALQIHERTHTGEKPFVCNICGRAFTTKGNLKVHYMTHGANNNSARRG
Summed up: (§1)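 Purified recombinant mouse SALL4 zinc finger cluster 4 (residues 870–940, 1 µg) was incubated with library DNA (1.5 µg first cycle, 200 ng later) in 100 µl of 10 mM Tris–HCl pH 7.5, 50 mM NaCl, poly(dI-dC) and DTT for 10 min at room temperature, with Ni2+ bead capture and reselection for up to 6 cycles in triplicate. MiSeq reads were scanned for 6-mers. Binding signal is each canonical k-mer's read fraction as fold change relative to the initial random library.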

Experiment [1] addresses T2, SALL4 ZFC4 R900W (HT-SELEX) (Mus musculus, UniProt Q8BX22 870-940, R900W).
T2 sequence: T1 sequence with R31W
Summed up:
as §1

Experiment [2] concerns the target T3, SALL4 ZFC4 G921D (HT-SELEX) (Mus musculus, UniProt Q8BX22 870-940, G921D).
T3 sequence: T1 sequence with G52D
Summed up:
as §1

Numbering of substitutions follows the chain as printed.

Regarding CCCTTA, the binding signal in the experiment with SALL4 ZFC4 WT (HT-SELEX) turned out to be 0.943 ± 0.0612 fold-change vs cycle 0; in experiment [1], 1.06 ± 0.0532 fold-change vs cycle 0; in experiment [2], 1.02 ± 0.0595 fold-change vs cycle 0.
Regarding CATGCA, the binding signal in the experiment with SALL4 ZFC4 WT (HT-SELEX) came out at 0.683 ± 0.0413 fold-change vs cycle 0; in experiment [1], 0.757 ± 0.0296 fold-change vs cycle 0; in experiment [2], 0.805 ± 0.0272 fold-change vs cycle 0.
As to CTGCTC, the binding signal with SALL4 ZFC4 WT (HT-SELEX) came to 0.36 ± 0.0162 fold-change vs cycle 0; in experiment [1], 0.436 ± 0.00828 fold-change vs cycle 0; in experiment [2], 0.567 ± 0.028 fold-change vs cycle 0.
For TAAGGA the same measures were 1.59 ± 0.0522 fold-change vs cycle 0, 1.71 ± 0.0756 fold-change vs cycle 0 and 1.54 ± 0.114 fold-change vs cycle 0.
For the sequence ACTACT, the results for the binding signal (with SALL4 ZFC4 WT (HT-SELEX); in experiment [1]; in experiment [2]) were 1.38 ± 0.0657 fold-change vs cycle 0, 1.52 ± 0.107 fold-change vs cycle 0 and 1.43 ± 0.121 fold-change vs cycle 0, respectively.
For CTTACC, in that order: 0.909 ± 0.0427 fold-change vs cycle 0, 1.06 ± 0.0534 fold-change vs cycle 0 and 1.02 ± 0.0246 fold-change vs cycle 0.
Regarding ATGGGG, the binding signal with SALL4 ZFC4 WT (HT-SELEX) amounted to 0.486 ± 0.0322 fold-change vs cycle 0; in experiment [1], 0.546 ± 0.0309 fold-change vs cycle 0; in experiment [2] it was 0.615 ± 0.052 fold-change vs cycle 0.
With GAAGCA, the binding signal with SALL4 ZFC4 WT (HT-SELEX) stood at 0.667 ± 0.0348 fold-change vs cycle 0; in experiment [1], 0.784 ± 0.0247 fold-change vs cycle 0; in experiment [2], 0.88 ± 0.0121 fold-change vs cycle 0.
GTAAAC: the binding signal with SALL4 ZFC4 WT (HT-SELEX) was 1.27 ± 0.0422 fold-change vs cycle 0; in experiment [1], 1.39 ± 0.0625 fold-change vs cycle 0; in experiment [2], 1.32 ± 0.0873 fold-change vs cycle 0.
Consider CCGGTA, for which the results for the binding signal (with SALL4 ZFC4 WT (HT-SELEX); in experiment [1]; in experiment [2]) were 0.345 ± 0.0119 fold-change vs cycle 0, 0.396 ± 0.0133 fold-change vs cycle 0 and 0.501 ± 0.0627 fold-change vs cycle 0, respectively.
For ACACTC, in that order: 0.798 ± 0.0206 fold-change vs cycle 0, 0.908 ± 0.0437 fold-change vs cycle 0 and 0.948 ± 0.0215 fold-change vs cycle 0.
For the sequence AATGTA, the results for the binding signal (in the experiment with SALL4 ZFC4 WT (HT-SELEX); in experiment [1]; in experiment [2]) were 2.02 ± 0.0563 fold-change vs cycle 0, 1.99 ± 0.0939 fold-change vs cycle 0 and 1.76 ± 0.157 fold-change vs cycle 0, respectively.
As for GGGACA, the results for the binding signal (in the experiment with SALL4 ZFC4 WT (HT-SELEX); in experiment [1]; in experiment [2]) were 0.383 ± 0.0239 fold-change vs cycle 0, 0.458 ± 0.0236 fold-change vs cycle 0 and 0.564 ± 0.0569 fold-change vs cycle 0, respectively.
Turning to CGATCC, the binding signal in the experiment with SALL4 ZFC4 WT (HT-SELEX) came to 0.359 ± 0.0529 fold-change vs cycle 0; in experiment [1], 0.43 ± 0.0262 fold-change vs cycle 0; in experiment [2], 0.584 ± 0.0363 fold-change vs cycle 0.
For TGAGAA, in that order: 1.37 ± 0.0413 fold-change vs cycle 0, 1.49 ± 0.0497 fold-change vs cycle 0 and 1.38 ± 0.0987 fold-change vs cycle 0.
With AAGGTC, the binding signal in the experiment with SALL4 ZFC4 WT (HT-SELEX) is 0.725 ± 0.0449 fold-change vs cycle 0; in experiment [1], 0.885 ± 0.0273 fold-change vs cycle 0; in experiment [2] it was 0.943 ± 0.0196 fold-change vs cycle 0.
For the sequence AAGCGA, the binding signal with SALL4 ZFC4 WT (HT-SELEX) came to 0.546 ± 0.0399 fold-change vs cycle 0; in experiment [1], 0.616 ± 0.0449 fold-change vs cycle 0; in experiment [2], 0.734 ± 0.0783 fold-change vs cycle 0.
TATTAA: the binding signal in the experiment with SALL4 ZFC4 WT (HT-SELEX) was found to be 5.02 ± 0.457 fold-change vs cycle 0; in experiment [1], 2.69 ± 0.232 fold-change vs cycle 0; in experiment [2] it was 2.25 ± 0.285 fold-change vs cycle 0.
Turning to CGGATC, the binding signal with SALL4 ZFC4 WT (HT-SELEX) was 0.362 ± 0.0382 fold-change vs cycle 0; in experiment [1], 0.438 ± 0.0155 fold-change vs cycle 0; in experiment [2] it was 0.571 ± 0.02 fold-change vs cycle 0.
For CCTTAA, in that order: 1.32 ± 0.0558 fold-change vs cycle 0, 1.49 ± 0.018 fold-change vs cycle 0 and 1.37 ± 0.0901 fold-change vs cycle 0.
As to GAACCA, the figures for the binding signal (with SALL4 ZFC4 WT (HT-SELEX); in experiment [1]; in experiment [2]) were 0.766 ± 0.0201 fold-change vs cycle 0, 0.871 ± 0.0494 fold-change vs cycle 0 and 0.937 ± 0.0521 fold-change vs cycle 0, respectively.
Take AGAAAA: the results for the binding signal (in the experiment with SALL4 ZFC4 WT (HT-SELEX); in experiment [1]; in experiment [2]) were 1.83 ± 0.0887 fold-change vs cycle 0, 1.85 ± 0.0773 fold-change vs cycle 0 and 1.63 ± 0.11 fold-change vs cycle 0, respectively.
For the sequence AGTCCG, the binding signal in the experiment with SALL4 ZFC4 WT (HT-SELEX) is 0.333 ± 0.0345 fold-change vs cycle 0; in experiment [1], 0.404 ± 0.0391 fold-change vs cycle 0; in experiment [2], 0.533 ± 0.0458 fold-change vs cycle 0.
For ATAATA, in that order: 4.87 ± 0.591 fold-change vs cycle 0, 2.66 ± 0.215 fold-change vs cycle 0 and 2.24 ± 0.293 fold-change vs cycle 0.
For AGTTTG the same measures were 1.14 ± 0.0447 fold-change vs cycle 0, 1.23 ± 0.039 fold-change vs cycle 0 and 1.22 ± 0.0352 fold-change vs cycle 0.
On to ACCGAA, for which the binding signal with SALL4 ZFC4 WT (HT-SELEX) was found to be 0.637 ± 0.01 fold-change vs cycle 0; in experiment [1], 0.698 ± 0.028 fold-change vs cycle 0; in experiment [2], 0.776 ± 0.0511 fold-change vs cycle 0.
Consider AAATGA, for which the results for the binding signal (with SALL4 ZFC4 WT (HT-SELEX); in experiment [1]; in experiment [2]) were 2.02 ± 0.088 fold-change vs cycle 0, 1.91 ± 0.0687 fold-change vs cycle 0 and 1.75 ± 0.132 fold-change vs cycle 0, respectively.
In the case of AGAGTC, the binding signal in the experiment with SALL4 ZFC4 WT (HT-SELEX) stood at 0.786 ± 0.0201 fold-change vs cycle 0; in experiment [1], 0.925 ± 0.0489 fold-change vs cycle 0; in experiment [2] it was 0.995 ± 0.0509 fold-change vs cycle 0.
For CCGTGA, in that order: 0.39 ± 0.0265 fold-change vs cycle 0, 0.468 ± 0.0123 fold-change vs cycle 0 and 0.578 ± 0.0442 fold-change vs cycle 0.
With CGACTA, the binding signal with SALL4 ZFC4 WT (HT-SELEX) was 0.59 ± 0.0236 fold-change vs cycle 0; in experiment [1] it was 0.656 ± 0.0311 fold-change vs cycle 0; in experiment [2], 0.777 ± 0.0234 fold-change vs cycle 0.
